In assay [1] the target is T1, Tyrosine-protein kinase ITK/TSK (Homo sapiens) (UniProt Q08881).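 Further: values are mean percent inhibition of ITK from the GSK PKIS screen.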
T1 sequence (whole entry): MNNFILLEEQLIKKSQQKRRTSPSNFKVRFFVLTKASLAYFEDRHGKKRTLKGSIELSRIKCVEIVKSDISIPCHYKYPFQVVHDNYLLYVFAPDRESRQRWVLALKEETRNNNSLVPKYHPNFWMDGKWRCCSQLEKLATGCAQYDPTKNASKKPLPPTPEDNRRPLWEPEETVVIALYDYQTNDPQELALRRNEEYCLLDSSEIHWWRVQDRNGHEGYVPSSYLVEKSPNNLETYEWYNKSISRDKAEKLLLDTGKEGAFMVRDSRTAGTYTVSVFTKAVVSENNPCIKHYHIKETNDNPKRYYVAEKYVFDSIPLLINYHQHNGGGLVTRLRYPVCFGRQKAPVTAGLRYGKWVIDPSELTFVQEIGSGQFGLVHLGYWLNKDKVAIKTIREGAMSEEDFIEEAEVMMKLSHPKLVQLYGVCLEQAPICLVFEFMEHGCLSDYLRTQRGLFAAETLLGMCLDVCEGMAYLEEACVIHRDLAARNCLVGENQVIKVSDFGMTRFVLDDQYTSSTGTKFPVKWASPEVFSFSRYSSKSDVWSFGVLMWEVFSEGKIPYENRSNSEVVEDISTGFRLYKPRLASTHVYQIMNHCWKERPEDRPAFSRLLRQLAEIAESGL
The settings on record: at 1 µM.

Assay [2] addresses Tyrosine-protein kinase JAK1 (Homo sapiens) (UniProt P23458). The settings on record: at 0.1 µM.
For assay [3] the target is unchanged. The following applies: at 1 µM.
Assay [4] has as its target Tyrosine-protein kinase JAK2 (Homo sapiens) (UniProt O60674). The settings on record: at 0.1 µM.
The target is the same in assay [5]. The settings on record: at 1 µM.
Assay [6] concerns the target T2, Tyrosine-protein kinase JAK3 (Homo sapiens) (UniProt P52333).
T2 sequence (whole entry): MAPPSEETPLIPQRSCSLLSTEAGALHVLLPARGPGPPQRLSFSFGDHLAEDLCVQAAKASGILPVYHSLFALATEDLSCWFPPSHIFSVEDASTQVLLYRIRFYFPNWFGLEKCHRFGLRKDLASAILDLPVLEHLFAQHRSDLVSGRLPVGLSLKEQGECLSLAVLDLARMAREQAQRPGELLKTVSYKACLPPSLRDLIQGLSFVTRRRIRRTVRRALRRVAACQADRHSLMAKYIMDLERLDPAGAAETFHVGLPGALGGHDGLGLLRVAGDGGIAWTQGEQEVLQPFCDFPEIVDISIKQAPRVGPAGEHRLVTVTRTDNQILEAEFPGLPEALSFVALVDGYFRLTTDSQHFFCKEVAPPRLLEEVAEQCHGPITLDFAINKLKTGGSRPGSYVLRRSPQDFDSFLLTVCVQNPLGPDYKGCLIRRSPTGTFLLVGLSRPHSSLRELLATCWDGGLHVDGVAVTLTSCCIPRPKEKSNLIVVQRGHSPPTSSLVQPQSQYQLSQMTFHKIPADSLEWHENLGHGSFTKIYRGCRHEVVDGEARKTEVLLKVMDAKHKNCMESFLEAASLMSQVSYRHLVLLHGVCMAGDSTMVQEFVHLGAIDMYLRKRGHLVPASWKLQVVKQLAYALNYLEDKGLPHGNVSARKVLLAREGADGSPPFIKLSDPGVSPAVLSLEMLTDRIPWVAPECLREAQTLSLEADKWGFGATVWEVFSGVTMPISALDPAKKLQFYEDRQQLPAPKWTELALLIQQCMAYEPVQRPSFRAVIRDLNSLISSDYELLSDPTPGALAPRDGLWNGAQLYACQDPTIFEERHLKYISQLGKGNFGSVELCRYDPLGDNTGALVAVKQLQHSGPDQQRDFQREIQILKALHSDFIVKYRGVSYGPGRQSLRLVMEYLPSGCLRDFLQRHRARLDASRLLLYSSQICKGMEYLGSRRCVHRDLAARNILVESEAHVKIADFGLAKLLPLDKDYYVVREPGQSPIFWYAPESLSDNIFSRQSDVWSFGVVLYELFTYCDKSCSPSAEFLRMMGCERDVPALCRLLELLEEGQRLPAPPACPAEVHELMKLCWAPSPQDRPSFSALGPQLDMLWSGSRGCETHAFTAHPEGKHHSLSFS
The settings on record: at 0.1 µM.

In assay [7] the target is T2, Tyrosine-protein kinase JAK3 (Homo sapiens). The settings on record: at 1 µM.
For assay [8], the target named is Vascular endothelial growth factor receptor 2 (Homo sapiens) (UniProt P35968). The settings on record: at 0.1 µM.
Chain of Vascular endothelial growth factor receptor 2 (Homo sapiens) (P35968 whole entry): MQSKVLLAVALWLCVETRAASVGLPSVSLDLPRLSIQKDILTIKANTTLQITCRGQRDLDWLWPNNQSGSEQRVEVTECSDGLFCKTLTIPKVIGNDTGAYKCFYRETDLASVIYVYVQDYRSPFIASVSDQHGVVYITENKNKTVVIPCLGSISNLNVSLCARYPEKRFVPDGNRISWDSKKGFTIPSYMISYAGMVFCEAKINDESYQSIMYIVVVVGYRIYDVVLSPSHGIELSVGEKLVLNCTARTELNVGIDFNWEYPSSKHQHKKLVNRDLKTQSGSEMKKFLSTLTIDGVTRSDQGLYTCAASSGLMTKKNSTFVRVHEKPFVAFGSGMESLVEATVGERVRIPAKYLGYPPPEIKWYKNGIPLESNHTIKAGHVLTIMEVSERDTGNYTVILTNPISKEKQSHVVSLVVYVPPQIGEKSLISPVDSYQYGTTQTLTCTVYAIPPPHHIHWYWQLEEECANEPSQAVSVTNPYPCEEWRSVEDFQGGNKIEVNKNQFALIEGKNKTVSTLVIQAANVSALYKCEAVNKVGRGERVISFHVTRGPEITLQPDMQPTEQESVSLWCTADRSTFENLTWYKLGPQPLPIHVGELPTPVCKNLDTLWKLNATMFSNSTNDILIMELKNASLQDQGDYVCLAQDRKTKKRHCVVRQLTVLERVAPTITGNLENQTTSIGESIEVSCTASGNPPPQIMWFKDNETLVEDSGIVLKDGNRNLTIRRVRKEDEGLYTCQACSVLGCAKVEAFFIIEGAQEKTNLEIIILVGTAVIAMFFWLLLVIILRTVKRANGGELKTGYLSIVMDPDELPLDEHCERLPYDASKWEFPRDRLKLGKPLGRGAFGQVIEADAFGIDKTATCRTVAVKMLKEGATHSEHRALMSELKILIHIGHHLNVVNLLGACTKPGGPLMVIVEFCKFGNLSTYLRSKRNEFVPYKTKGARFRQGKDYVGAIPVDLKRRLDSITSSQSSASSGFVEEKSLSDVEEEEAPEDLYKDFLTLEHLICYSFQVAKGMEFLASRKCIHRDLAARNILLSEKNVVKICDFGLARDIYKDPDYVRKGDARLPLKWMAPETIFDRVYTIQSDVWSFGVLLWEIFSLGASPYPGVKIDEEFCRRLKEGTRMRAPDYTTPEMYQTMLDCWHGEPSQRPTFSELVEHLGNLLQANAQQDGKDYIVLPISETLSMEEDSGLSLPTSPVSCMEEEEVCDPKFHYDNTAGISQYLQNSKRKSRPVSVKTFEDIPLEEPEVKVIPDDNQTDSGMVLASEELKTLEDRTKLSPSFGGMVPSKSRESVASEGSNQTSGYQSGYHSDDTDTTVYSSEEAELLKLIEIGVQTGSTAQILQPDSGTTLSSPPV
Assay [9] has the same target. The settings on record: at 1 µM.
The target of assay [10] is Mast/stem cell growth factor receptor Kit (Homo sapiens) (UniProt P10721). The following applies: at 0.1 µM.
Chain of Mast/stem cell growth factor receptor Kit (Homo sapiens) (P10721 whole entry): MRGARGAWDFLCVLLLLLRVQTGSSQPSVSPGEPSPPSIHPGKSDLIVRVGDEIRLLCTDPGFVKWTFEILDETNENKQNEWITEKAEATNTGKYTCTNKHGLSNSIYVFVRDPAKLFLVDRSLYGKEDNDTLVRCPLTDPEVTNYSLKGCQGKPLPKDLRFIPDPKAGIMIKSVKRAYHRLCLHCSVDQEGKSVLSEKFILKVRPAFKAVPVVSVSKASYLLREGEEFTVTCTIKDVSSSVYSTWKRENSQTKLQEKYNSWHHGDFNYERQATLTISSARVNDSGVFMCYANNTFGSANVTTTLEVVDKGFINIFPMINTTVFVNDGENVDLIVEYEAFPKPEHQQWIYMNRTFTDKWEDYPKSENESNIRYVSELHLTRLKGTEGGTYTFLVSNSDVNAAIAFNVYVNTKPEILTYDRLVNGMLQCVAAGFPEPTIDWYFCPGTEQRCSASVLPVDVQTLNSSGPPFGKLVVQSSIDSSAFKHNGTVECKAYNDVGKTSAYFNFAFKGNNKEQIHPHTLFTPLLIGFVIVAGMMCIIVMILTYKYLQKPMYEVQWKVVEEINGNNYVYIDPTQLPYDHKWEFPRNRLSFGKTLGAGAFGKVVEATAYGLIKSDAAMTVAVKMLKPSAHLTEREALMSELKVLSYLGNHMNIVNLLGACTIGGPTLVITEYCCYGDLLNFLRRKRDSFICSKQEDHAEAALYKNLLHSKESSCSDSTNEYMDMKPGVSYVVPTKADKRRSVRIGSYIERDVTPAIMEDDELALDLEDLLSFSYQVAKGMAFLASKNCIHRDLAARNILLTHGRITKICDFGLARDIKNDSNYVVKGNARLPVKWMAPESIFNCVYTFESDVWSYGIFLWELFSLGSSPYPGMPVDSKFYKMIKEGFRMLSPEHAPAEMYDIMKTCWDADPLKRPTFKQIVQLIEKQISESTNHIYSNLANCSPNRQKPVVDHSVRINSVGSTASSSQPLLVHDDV
Assay [11] has the same target. The settings on record: at 1 µM.
Assay [12] concerns Mast/stem cell growth factor receptor Kit (Homo sapiens), P10721 [D816V]. The settings on record: at 0.1 µM.
Chain of Mast/stem cell growth factor receptor Kit (Homo sapiens), P10721 [D816V] (P10721 whole entry D816V): as the sequence (P10721 whole entry) above, with D816V counted along it
Assay [13] shares this test system. The settings on record: at 1 µM.
Assay [14] concerns Mast/stem cell growth factor receptor Kit (Homo sapiens), P10721 [T670I]. The following applies: at 0.1 µM.
Chain of Mast/stem cell growth factor receptor Kit (Homo sapiens), P10721 [T670I] (P10721 whole entry T670I): as the sequence (P10721 whole entry) above, with T670I counted along it
Assay [15] shares this test system. The following applies: at 1 µM.
For assay [16], the system named is Mast/stem cell growth factor receptor Kit (Homo sapiens), P10721 [V560G]. The settings on record: at 0.1 µM.
Chain of Mast/stem cell growth factor receptor Kit (Homo sapiens), P10721 [V560G] (P10721 whole entry V560G): as the sequence (P10721 whole entry) above, with V560G counted along it
For assay [17] the test system is unchanged. The settings on record: at 1 µM.
Assay [18] deals with Tyrosine-protein kinase Lck (Homo sapiens) (UniProt P06239). The settings on record: at 0.1 µM.
Chain of Tyrosine-protein kinase Lck (Homo sapiens) (P06239 2-509 limits assumed): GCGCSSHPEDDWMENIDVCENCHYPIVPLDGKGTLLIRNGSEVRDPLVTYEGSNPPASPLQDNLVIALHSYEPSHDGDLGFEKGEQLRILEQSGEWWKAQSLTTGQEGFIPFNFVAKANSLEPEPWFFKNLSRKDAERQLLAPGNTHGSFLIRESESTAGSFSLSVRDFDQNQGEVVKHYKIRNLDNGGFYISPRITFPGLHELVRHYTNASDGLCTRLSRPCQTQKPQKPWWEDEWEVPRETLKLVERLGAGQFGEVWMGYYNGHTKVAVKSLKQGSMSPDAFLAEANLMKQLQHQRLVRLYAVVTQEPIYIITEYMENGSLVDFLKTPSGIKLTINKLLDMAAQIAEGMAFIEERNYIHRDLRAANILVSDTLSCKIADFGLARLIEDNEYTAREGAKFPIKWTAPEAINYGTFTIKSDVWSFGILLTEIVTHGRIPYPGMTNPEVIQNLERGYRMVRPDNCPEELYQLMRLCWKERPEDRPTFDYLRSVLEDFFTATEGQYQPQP
Assay [19] shares this target. The following applies: at 1 µM.
Assay [20] addresses Leukocyte tyrosine kinase receptor (Homo sapiens) (UniProt P29376). The following applies: at 0.1 µM.

In general, inhibition refers to the change of the read-out against control, counted positive when it falls.

Molecules are shown by their SMILES.

Chain of Tyrosine-protein kinase JAK2 (Homo sapiens) (O60674 whole entry): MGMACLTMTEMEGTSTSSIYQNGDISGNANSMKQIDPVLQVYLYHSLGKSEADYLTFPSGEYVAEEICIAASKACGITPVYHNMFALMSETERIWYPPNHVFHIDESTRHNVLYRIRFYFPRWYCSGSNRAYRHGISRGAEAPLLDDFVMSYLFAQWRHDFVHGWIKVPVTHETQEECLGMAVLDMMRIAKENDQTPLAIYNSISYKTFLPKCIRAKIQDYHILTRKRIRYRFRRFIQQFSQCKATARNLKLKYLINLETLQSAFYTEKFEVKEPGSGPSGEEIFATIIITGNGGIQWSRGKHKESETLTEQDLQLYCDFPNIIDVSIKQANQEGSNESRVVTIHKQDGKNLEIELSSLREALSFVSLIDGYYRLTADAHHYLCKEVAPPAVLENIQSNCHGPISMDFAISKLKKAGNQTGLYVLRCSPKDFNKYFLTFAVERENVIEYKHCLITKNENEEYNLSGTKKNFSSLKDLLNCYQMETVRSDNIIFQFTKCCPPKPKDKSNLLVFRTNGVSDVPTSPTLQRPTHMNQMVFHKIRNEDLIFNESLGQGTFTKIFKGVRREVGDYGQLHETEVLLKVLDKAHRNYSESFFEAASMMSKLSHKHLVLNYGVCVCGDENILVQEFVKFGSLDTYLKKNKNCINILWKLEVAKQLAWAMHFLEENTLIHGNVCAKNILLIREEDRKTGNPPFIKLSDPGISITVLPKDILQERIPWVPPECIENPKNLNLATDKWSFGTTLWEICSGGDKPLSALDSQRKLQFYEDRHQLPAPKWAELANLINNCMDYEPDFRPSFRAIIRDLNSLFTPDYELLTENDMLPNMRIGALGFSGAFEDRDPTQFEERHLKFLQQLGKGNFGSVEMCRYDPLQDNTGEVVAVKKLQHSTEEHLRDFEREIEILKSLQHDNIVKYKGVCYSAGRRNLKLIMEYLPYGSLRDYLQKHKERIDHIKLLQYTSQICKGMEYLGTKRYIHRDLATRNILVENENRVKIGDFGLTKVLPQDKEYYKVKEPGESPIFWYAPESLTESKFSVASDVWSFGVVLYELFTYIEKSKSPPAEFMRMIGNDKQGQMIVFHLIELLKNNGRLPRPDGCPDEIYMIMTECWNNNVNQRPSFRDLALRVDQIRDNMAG
Chain of Leukocyte tyrosine kinase receptor (Homo sapiens) (P29376 whole entry): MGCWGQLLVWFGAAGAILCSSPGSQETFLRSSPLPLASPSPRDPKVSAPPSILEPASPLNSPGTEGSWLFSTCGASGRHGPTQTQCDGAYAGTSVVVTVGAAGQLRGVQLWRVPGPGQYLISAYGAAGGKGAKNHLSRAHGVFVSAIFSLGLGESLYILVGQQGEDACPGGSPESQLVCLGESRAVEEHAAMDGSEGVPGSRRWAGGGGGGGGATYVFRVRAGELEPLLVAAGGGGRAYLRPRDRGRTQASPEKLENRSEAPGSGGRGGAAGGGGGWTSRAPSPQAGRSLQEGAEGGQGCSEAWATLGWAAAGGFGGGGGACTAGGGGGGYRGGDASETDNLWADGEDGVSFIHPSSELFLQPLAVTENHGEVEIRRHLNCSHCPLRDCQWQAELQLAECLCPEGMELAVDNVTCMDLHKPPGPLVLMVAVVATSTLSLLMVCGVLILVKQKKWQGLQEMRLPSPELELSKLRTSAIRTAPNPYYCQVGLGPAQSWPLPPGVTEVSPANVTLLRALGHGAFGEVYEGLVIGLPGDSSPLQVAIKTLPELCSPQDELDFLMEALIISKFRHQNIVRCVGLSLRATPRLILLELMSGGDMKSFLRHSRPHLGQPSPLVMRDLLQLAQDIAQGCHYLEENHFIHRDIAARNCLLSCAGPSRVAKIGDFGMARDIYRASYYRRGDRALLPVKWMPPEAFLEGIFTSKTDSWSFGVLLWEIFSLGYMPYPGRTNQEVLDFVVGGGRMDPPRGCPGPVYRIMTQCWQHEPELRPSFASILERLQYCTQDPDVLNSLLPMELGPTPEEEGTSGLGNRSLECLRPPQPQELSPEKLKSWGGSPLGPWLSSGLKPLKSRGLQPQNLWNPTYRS

As to `CN(C)C(=O)O[C@H]1CN[C@H](C#Cc2cc3ncnc(Nc4ccc(OCc5cccc(F)c5)c(Cl)c4)c3s2)C1`, the inhibition in [1] is 1.42%; in assay [2], 2.35%; in assay [3] it was 4.66%; in assay [4] it was 1.84%; in [5] it was 1.89%; in assay [6], -0.68%. Also, the inhibition in assay [7] worked out at 1.63%; in assay [8] it was 4.69%; in assay [9], 9.06%; in assay [10], 2.32%; in assay [11], 3%; in assay [12], 2.35%. The inhibition in [13] is -1.14%; in assay [14], 1.09%; in assay [15], 0.88%; in assay [16], 0.04%; in assay [17] it was 2.8%; in [18] it was 1.92%. For the same molecule, the inhibition in assay [19] was determined as 3.02%; in assay [20] it was 1.7%.

On to `C[C@@H](Oc1cc(-n2cnc3ccc(OC[C@@H](O)CO)cc32)sc1C(N)=O)c1ccccc1Cl`, for which the inhibition in assay [1] is 0.81%; in assay [2], -2.88%; in assay [3], 0.21%; in assay [4] it was -0.63%; in assay [5], 0.06%; in assay [6] it was -0.17%. Moreover, the inhibition in [7] was 19.7%; in assay [8], 1.39%; in assay [9], 22.2%; in [10] it was -0.46%; in assay [11], 4.68%; in assay [12], -3.17%. Also, the inhibition was 1.58% in assay [13]; -1.2% in assay [14]; 0.87% in assay [15]; 3.36% in assay [16]; 2.13% in [17]; 1.2% in assay [18]. The inhibition in assay [19] is 6.12%; in [20], -0.43%.

For the molecule `CCOc1nccc2c1nc(-c1nonc1N)n2CC`, the inhibition in assay [1] came out at 3.31%; in assay [2] it was 6.31%; in [3], 18.7%; in assay [4], 1.55%; in assay [5], 1.18%; in [6], 0.47%. Further, the inhibition was 4.71% in assay [7]; 9.84% in assay [8]; 23.8% in assay [9]; 3.38% in assay [10]; 10.2% in assay [11]; -2.27% in assay [12]. The inhibition came to 3.77% in assay [13]; 4.03% in [14]; 6.04% in assay [15]; 4.82% in assay [16]; 7.59% in [17]; 1.92% in [18]. In addition, the inhibition in assay [19] is 3.61%; in assay [20], 1.89%.

In the case of `c1ccc(Cc2nc3ccc(Nc4ncnc5ccccc45)cc3[nH]2)cc1`, the inhibition in assay [1] was 1.07%; in [2], 1.47%; in [3] it was 5.36%; in assay [4], 1.11%; in [5] it was 1.7%; in assay [6], -1.75%. Further, the inhibition in [7] was 2.4%; in assay [8] it was 2.38%; in assay [9], 5.81%; in assay [10], 6.44%; in [11] it was 11.5%; in [12] it was 2.6%. Further, the inhibition in [13] stood at 7.57%; in assay [14], 5.98%; in [15] it was 3.71%; in [16], 2.34%; in [17] it was 5.96%; in assay [18] it was 2.08%. Further, the inhibition in assay [19] was found to be 9.45%; in [20], 2.98%.

On to `Cc1ccc2c(c1)/C(=N/Nc1ccc(S(N)(=O)=O)cc1)C(=O)N2`, for which the inhibition in assay [1] is 1.38%; in assay [2] it was -1.86%; in assay [3], -1.74%; in [4] it was -1.17%; in [5], -0.24%; in assay [6], 0.33%. Besides, the inhibition in assay [7] is 4.38%; in [8], 2.62%; in assay [9], 22.6%; in assay [10], 27.8%; in assay [11], 80.1%; in assay [12], -0.66%. The inhibition in assay [13] was -3.04%; in assay [14] it was 3.2%; in [15], 54.4%; in assay [16], 1.27%; in assay [17], 24.4%; in assay [18], 1.15%. Also, the values for the inhibition in assay [19] and in [20] were 3.66% and 0.21%, respectively.

For `CN(C)c1cc2c(Nc3ccc4c(cnn4Cc4ccccc4)c3)ncnc2cn1`, the inhibition in assay [1] is 0.99%; in [2] it was 3.23%; in assay [3], -0.82%; in [4], 0.91%; in assay [5], 2.18%; in assay [6], -0.53%. Moreover, the inhibition was 0.54% in assay [7]; 4.41% in assay [8]; 18.2% in assay [9]; 3.49% in [10]; 3.38% in assay [11]; 4.89% in assay [12]. For the same molecule, the inhibition was 2.07% in [13]; 3.06% in assay [14]; -0.32% in [15]; -2.8% in assay [16]; 2.75% in [17]; 5.16% in assay [18]. Moreover, the inhibition in assay [19] was 22.6%; in assay [20], 1.81%.

In the case of `Cc1ccc(O)cc1Nc1ccnc2ccc(S(C)(=O)=O)cc12`, the inhibition in [1] was 1.21%; in [2], 3.67%; in [3], 11.8%; in assay [4], 1.33%; in assay [5], 2.12%; in [6], -1.23%. Also, the inhibition in assay [7] was 0.26%; in assay [8], 70.1%; in [9] it was 71.1%; in [10] it was 13.2%; in assay [11] it was 48.2%; in assay [12] it was 38.2%. Besides, the inhibition in [13] was 84.5%; in assay [14], 4.38%; in assay [15] it was 8%; in assay [16], 8.1%; in assay [17] it was 53.7%; in [18] it was 86.3%. The inhibition in [19] amounted to 97.1%; in assay [20], 4.66%.

These data come from ChEMBL document CHEMBL1961873, “Compounds: GSK PKIS; Assays: Nanosyn kinase panel” (2012).
